Only some compounds are listed: those with a hit (about 2.5% of all), similar ones and a draw of the others.
GAA850 FXN act: frataxin GAA850 promoter activation; HEK293 lucGAA850 FXN promoter luciferase reporter, 24 h; percent of 10 µM SAHA response; activation, % at 6 µM; hit rate 0.56% among 360,000;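 active = activation above the average of all compounds screened plus 3 SD, cutoff fixed separately per campaign, cut at about 7.5% in these data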
EWS-Fli inh: inhibitors of EWS/Fli oncoprotein transcriptional activity; A673 NR0B1-luciferase reporter, viability-normalised; inhibition, % at 12.6 µM; hit rate 0.67% among 350,000; AID 651661;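 active = mean inhibition of at least 50% after viability correction, with every replicate also passing that limit; inconclusive = mean reaches 50% but only one of two replicates passes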;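 also: firefly luciferase signal divided by Alamar Blue viability fluorescence both relative to DMSO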
CFTR F508del cor: correctors of CFTR F508del function in bronchial epithelial cells; activity (quench increase), % at 7.58 µM; CFBE cells, YFP halide quenching; stimulated with forskolin plus potentiator P3; % fluorescence drop versus neutral controls; AID 720511; hit rate 0.36% among 350,000;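 active = mean added fluorescence quench of at least 8% versus neutral control, with both replicates also reaching 8%; inconclusive = only one of the mean or replicate conditions met; inactive = mean below 8% and not both replicates reaching 8%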;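 also: cells transiently co-express mutant CFTR-F508del with the halide-sensitive YFP; corrector assay measuring rescue of mutant channel to the surface after 24 h compound exposure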
HIV Env fusion: inhibitors of HIV Env-mediated cell fusion; HeLa-JRFL Env/CEM21 cell fusion, luciferase; inhibition, % at 12.3 µM; hit rate 1.1% among 360,000;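 active = mean replicate inhibition score of at least 50 and every replicate individually at or above 50; inconclusive = only one of the two criteria met; inactive = mean below 50 and not all replicates reaching 50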
PAX8 inh HTS: PAX8 transcriptional activity inhibition | AID 652154 | hit rate 1.2% among 360,000 | inhibition, % at 12.6 µM | RMG-I TPO-luciferase reporter, SteadyGlo, 24 h;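 active = mean replicate inhibition at least 60% with every replicate also reaching 60%; inconclusive = only one of the two criteria is met; inactive = mean below 60% and not all replicates reaching 60%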;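 also: luciferase light reporting Pax8 driven TPO promoter activity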
Numbers stand for hits; i = inactive; ? = inconclusive; nt = no result given; ! = not active in a repeat; [ ] = another dose, or the depositor's remark.

SMILES	GAA850 FXN act	EWS-Fli inh	CFTR F508del cor	HIV Env fusion	PAX8 inh HTS
S=C(NCCc1ccccc1)Nc1nccs1	i	i	9.2	i	i
CC(C)(C)NC(=O)COC(=O)c1snc(C(=O)NC2CCCCC2)c1N	i	nt	nt	101.3	i
C=CCC[C@H](Cc1ccc(F)cc1)C(=O)OC[C@@H](NC(=O)[C@@H](CC=C)CC(=O)N(CCO)Cc1ccccc1)C(C)(C)C	i	i	i	71.5	64.1
c1nc(CCO[C@H]2CCCCO2)cc2cc3c(cc12)OCO3	i	75	i	i	i
CC1=CC(C)(C)N(C(=O)CCl)c2ccccc21	i	i	i	i	i
Cc1ccc(C2=NOC(=O)/C2=C\C=C\c2ccccc2)cc1	i	54	i	i	i
COc1ccc(S(=O)(=O)Nc2ccc3c(c2)C(=O)N([C@H](C)CO)C[C@@H](C)[C@H](CN(C)Cc2ccc(C(F)(F)F)cc2)OCCCC[C@H](C)O3)cc1	nt	i	i	i	i
C[C@@H]1CN([C@H](C)CO)C(=O)Cc2cc(NC(=O)Nc3ccc(F)cc3)ccc2O[C@@H]1CN(C)Cc1ccc(Cl)c(Cl)c1	nt	i	i	i	109.0
COc1cccc(C2c3cc4c(cc3OC(NNC(N)=O)C2C)OCO4)c1O (stereo not drawn)	i	i	8.9	i	i
Cc1cc(/C=N/NC(=O)c2c(Br)cnn2C)c(C)n1-c1cccc(Br)c1	i	i	i	nt	77.3
C[C@@H]1CCCCO[C@@H](CN(C)Cc2ccc(Cl)c(Cl)c2)[C@@H](C)CN([C@H](C)CO)C(=O)c2cc(NC(=O)Nc3ccc(F)cc3)ccc2O1	nt	i	i	i	i
CCN=c1scc(C)n1/N=C/c1ccsc1	i	nt	nt	i	nt
O=c1[nH]ncc(N/N=C\c2cccnc2)c1Cl	i	i	i	i	i
C[C@@H]1CCCCO[C@@H](CN(C)C(=O)c2ccccc2)[C@H](C)CN([C@H](C)CO)C(=O)c2cc(NC(=O)c3ccccc3)ccc2O1	nt	nt	i	i	i
C/C=C/c1ccc([C@@H]2[C@@H](C#N)N(c3ncc(CC)s3)[C@@H]2CO)cc1	nt	i	i	i	i
C[C@H](CO)N1C[C@H](C)[C@@H](CN(C)S(=O)(=O)c2ccccc2)Oc2ccc(NC(=O)Cc3cn(C)c4ccccc34)cc2CC1=O	nt	i	i	i	i
Cc1ccc(/C=N/NC(=O)c2ccc3ccccc3c2)s1	i	i	11	i	i
COC(=O)C1C2CCC(C2)C1C(=O)OCC(=O)c1ccccc1 (stereo not drawn)	i	nt	nt	i	i
COc1ccc2c3c(n(C)c2c1)[C@H](CO)N(C(=O)Cc1ccccn1)CC31CCN(CC2CCOCC2)CC1	nt	i	i	nt	nt
C[C@H](CO)N1C[C@H](C)[C@H](CN(C)Cc2ccc(Cl)c(Cl)c2)Oc2ccc(NC(=O)Nc3ccc(F)cc3)cc2CC1=O	nt	i	i	i	i
CCNC(=O)C[C@H]1CC[C@@H]2[C@H](COC[C@H](O)CN2C(=O)Nc2cccc(OC)c2)O1	nt	nt	i	nt	nt
COC(=O)c1ccc(Nc2cc(C)nc3ccc(C)cc23)cc1	i	i	?	i	i
CC(=O)C1=C(C)NC(=S)NC1c1ccc(F)cc1 (stereo not drawn)	nt	i	i	i	i
CCCC#Cc1ccc2c(c1)O[C@H](CN(C)Cc1ccncc1)[C@@H](C)CN([C@H](C)CO)S2(=O)=O	nt	i	i	i	nt
C[C@@H]1CCCCO[C@H](CN(C)Cc2ccc3c(c2)OCO3)[C@H](C)CN([C@H](C)CO)C(=O)c2cc(NC(=O)Nc3ccc(C(F)(F)F)cc3)ccc2O1	nt	i	i	i	i
SMILES	GAA850 FXN act	EWS-Fli inh	CFTR F508del cor	HIV Env fusion	PAX8 inh HTS
Cc1cc(NC(=O)CS(=O)(=O)c2c[nH]c3ccccc23)no1	i	i	i	i	i
CC1CC(=O)NN=C1c1cccs1 (stereo not drawn)	i	i	i	i	i
COc1ccccc1CNC(=O)C[C@H]1CC[C@H]2[C@@H](COC[C@@H](O)CN2C(=O)Nc2ccc(Cl)cc2)O1	nt	i	i	nt	i
COc1cccc(NC(=O)CN2C(=O)NC3(CCCCCC3)C2=O)c1	i	i	8.8	i	i
C#CCN(C[C@@H]1[C@@H](OC(=O)NCc2ccccc2F)[C@@H](OC(=O)NCc2ccccc2F)Cn2c(=O)n(CCCCCC)c(=O)n21)S(=O)(=O)c1ccc(C)cc1	i	i	i	i	i
Cc1ccc(-c2nc(CSCC(=O)N3CCN(C(=O)c4ccco4)CC3)c(C)o2)cc1	i	i	i	i	i
COC(=O)CN1C(=O)S/C(=C/c2cc(C)n(C)c2C)C1=O	8.8	nt	nt	i	i
CC(C)NC(=O)Nc1ccc2c(c1)C(=O)N([C@H](C)CO)C[C@@H](C)[C@H](CN(C)Cc1ccncc1)OCCCC[C@H](C)O2	nt	nt	i	i	i
Cn1c(SCc2nc(-c3ccc(Cl)cc3)no2)nnc1-c1cccs1	i	nt	nt	83	nt
COc1ccc(Cl)cc1NC(=O)C(C)NC(c1ccccc1)c1ccccc1 (stereo not drawn)	i	nt	nt	59	i
C[C@H]1CN([C@@H](C)CO)C(=O)Cc2cc(NC(=O)Cc3ccccc3)ccc2O[C@H]1CN(C)Cc1ccc(-c2ccccc2)cc1	nt	i	i	i	i
COc1ccc2nc(C)cc(N/N=C/c3ccccc3)c2c1	i	nt	nt	nt	nt
Cc1cc2[nH]c(=S)[nH]c2cc1C	i	i	i	i	i
C[C@H]1CN([C@@H](C)CO)C(=O)Cc2cc(NC(=O)Nc3ccc4c(c3)OCO4)ccc2O[C@@H]1CN(C)Cc1ccc(-c2ccccc2)cc1	nt	i	i	i	78
O=C(Nc1cc(C(F)(F)F)ccc1N1CCOCC1)C1=NN(c2ccccc2)C(=O)CC1	i	nt	i	i	80
Cc1noc(C)c1NC(=O)N(C)C[C@@H]1OCCCC[C@H](C)Oc2ccc(NC(=O)c3ccccc3)cc2C(=O)N([C@H](C)CO)C[C@H]1C	nt	i	i	i	i
S=C(NCCCN1CCOCC1)N1CCN(c2nc(-c3ccc(Cl)cc3)cs2)CC1	i	i	i	75	i
O=C(C[C@H]1C=C[C@H](NC(=O)Nc2ccc(F)cc2)[C@H](CO)O1)NCc1ccccn1	nt	i	i	i	i
C[C@H](CO)N1C[C@H](C)[C@@H](CN(C)C(=O)Nc2ccc(F)cc2)OCc2ccccc2-c2c(n(C)c3ccccc23)C1=O	nt	i	i	58[16.7 µM]	100
CC(=O)N1CCN(S(=O)(=O)c2ccc(C)cc2)C1c1ccc(N(C)C)cc1 (stereo not drawn)	i	nt	nt	i	i
O=S(=O)(NCC(Nc1ccccc1)c1ccccc1)c1ccc(Cl)cc1 (stereo not drawn)	i	nt	nt	98.4	i
c1ccc(Cc2cnc(N3CCN(Cc4csc5ccccc45)CC3)nc2)cc1	nt	i	i	77	i
O=C(Nc1nc2c(s1)CCCC2)c1ccc(S(=O)(=O)N2CCCc3ccccc32)cc1	i	nt	nt	64	i
C[C@@H]1CCCCO[C@H](CN(C)Cc2ccc(Cl)c(Cl)c2)[C@@H](C)CN([C@H](C)CO)C(=O)c2cc(NC(=O)Nc3ccc(F)cc3)ccc2O1	nt	i	i	i	i
Cc1ccc(S(=O)(=O)Nc2ccc3c(c2)C(=O)N([C@H](C)CO)C[C@@H](C)[C@H](CN(C)C(=O)C2CCCCC2)OCCCC[C@H](C)O3)cc1	nt	i	i	i	74.5
